Test results: paper PMC11006913
Positions count from the first letter of the chain named.

Experiments:
Assay in all cases: PBM; 200 nM protein, PBS
Settings in all cases: dsDNA, one strand shown
[1] = target: T1, SIX6 (Homo sapiens, UniProt O95475 114-200, L167I)
T1 sequence: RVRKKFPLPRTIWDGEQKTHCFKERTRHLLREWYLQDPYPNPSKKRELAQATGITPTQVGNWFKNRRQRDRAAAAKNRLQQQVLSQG

[2] = target: T2, SIX6 (Homo sapiens, UniProt O95475 114-200, L143V)
T2 sequence: T1 sequence with L30V, I54L

[3] = target: T3, SIX6 (Homo sapiens, UniProt O95475 114-200, H141N)
T3 sequence: T1 sequence with H28N, I54L

[4] = target: T4, SIX6 (Homo sapiens, UniProt O95475 114-200, T165P)
T4 sequence: T1 sequence with T52P, I54L

[5] = target: T5, SIX6 (Homo sapiens, UniProt O95475 114-200, L167M)
T5 sequence: T1 sequence with I54M

[6] = target: T6, SIX6 (Homo sapiens, UniProt O95475 114-200, L143M)
T6 sequence: T1 sequence with L30M, I54L

[7] = target: T7, SIX6 (Homo sapiens, UniProt O95475 114-200, L143I)
T7 sequence: T1 sequence with L30I, I54L

[8] = target: T8, SIX6 (Homo sapiens, UniProt O95475 114-200, T165G)
T8 sequence: T1 sequence with T52G, I54L

[9] = target: T9, SIX6 (Homo sapiens, UniProt O95475 114-200, T139Q)
T9 sequence: T1 sequence with T26Q, I54L

[10] = target: T10, SIX6 (Homo sapiens, UniProt O95475 114-200, T165A)
T10 sequence: T1 sequence with T52A, I54L

[11] = target: T11, SIX6 (Homo sapiens, UniProt O95475 114-200, L167V)
T11 sequence: T1 sequence with I54V

[12] = target: T12, SIX6 (Homo sapiens, UniProt O95475 114-200)
T12 sequence: T1 sequence with I54L

[13] = target: T13, SIX6 (Homo sapiens, UniProt O95475 114-200, T165I)
T13 sequence: T1 sequence with T52I, I54L

With TGATACCA the binding signal [1] was 11.3 upbm affinity estimate (log intensity, higher = more binding, comparable within an allelic series), the binding signal [2] was 10.5 upbm affinity estimate (log intensity, higher = more binding, comparable within an allelic series) and the binding signal [3] was 11.3 upbm affinity estimate (log intensity, higher = more binding, comparable within an allelic series). For the same sequence, the binding signal [4] was 9.8 upbm affinity estimate (log intensity, higher = more binding, comparable within an allelic series), the binding signal [5] was 10.7 upbm affinity estimate (log intensity, higher = more binding, comparable within an allelic series) and the binding signal [6] was 11 upbm affinity estimate (log intensity, higher = more binding, comparable within an allelic series). For the same sequence, the binding signal [7] was 10.6 upbm affinity estimate (log intensity, higher = more binding, comparable within an allelic series), the binding signal [8] was 11.5 upbm affinity estimate (log intensity, higher = more binding, comparable within an allelic series) and the binding signal [9] was 11.3 upbm affinity estimate (log intensity, higher = more binding, comparable within an allelic series). For the same sequence, the binding signal [10] was 11.4 upbm affinity estimate (log intensity, higher = more binding, comparable within an allelic series), the binding signal [11] was 11.1 upbm affinity estimate (log intensity, higher = more binding, comparable within an allelic series) and the binding signal [12] was 11.2 upbm affinity estimate (log intensity, higher = more binding, comparable within an allelic series). The binding signal [13] was 11.1 upbm affinity estimate (log intensity, higher = more binding, comparable within an allelic series).
For ATTGATAC, the binding signal [1] was 11.4 upbm affinity estimate (log intensity, higher = more binding, comparable within an allelic series), the binding signal [2] was 10.5 upbm affinity estimate (log intensity, higher = more binding, comparable within an allelic series) and the binding signal [3] was 11.5 upbm affinity estimate (log intensity, higher = more binding, comparable within an allelic series). For the same sequence, the binding signal [4] was 9.95 upbm affinity estimate (log intensity, higher = more binding, comparable within an allelic series), the binding signal [5] was 10.8 upbm affinity estimate (log intensity, higher = more binding, comparable within an allelic series) and the binding signal [6] was 11.2 upbm affinity estimate (log intensity, higher = more binding, comparable within an allelic series). The binding signal [7] was 10.5 upbm affinity estimate (log intensity, higher = more binding, comparable within an allelic series), the binding signal [8] was 11.4 upbm affinity estimate (log intensity, higher = more binding, comparable within an allelic series) and the binding signal [9] was 11.2 upbm affinity estimate (log intensity, higher = more binding, comparable within an allelic series). For the same sequence, the binding signal [10] was 11.4 upbm affinity estimate (log intensity, higher = more binding, comparable within an allelic series), the binding signal [11] was 11.2 upbm affinity estimate (log intensity, higher = more binding, comparable within an allelic series) and the binding signal [12] was 11.2 upbm affinity estimate (log intensity, higher = more binding, comparable within an allelic series). The binding signal [13] was 11.2 upbm affinity estimate (log intensity, higher = more binding, comparable within an allelic series).
For AGTATCAC, the binding signal [1] was 11.3 upbm affinity estimate (log intensity, higher = more binding, comparable within an allelic series), the binding signal [2] was 10.3 upbm affinity estimate (log intensity, higher = more binding, comparable within an allelic series) and the binding signal [3] was 11.2 upbm affinity estimate (log intensity, higher = more binding, comparable within an allelic series). For the same sequence, the binding signal [4] was 9.74 upbm affinity estimate (log intensity, higher = more binding, comparable within an allelic series), the binding signal [5] was 10.6 upbm affinity estimate (log intensity, higher = more binding, comparable within an allelic series) and the binding signal [6] was 11 upbm affinity estimate (log intensity, higher = more binding, comparable within an allelic series). For the same sequence, the binding signal [7] was 10.3 upbm affinity estimate (log intensity, higher = more binding, comparable within an allelic series), the binding signal [8] was 11.3 upbm affinity estimate (log intensity, higher = more binding, comparable within an allelic series) and the binding signal [9] was 11.3 upbm affinity estimate (log intensity, higher = more binding, comparable within an allelic series). For the same sequence, the binding signal [10] was 11.3 upbm affinity estimate (log intensity, higher = more binding, comparable within an allelic series), the binding signal [11] was 11 upbm affinity estimate (log intensity, higher = more binding, comparable within an allelic series) and the binding signal [12] was 11 upbm affinity estimate (log intensity, higher = more binding, comparable within an allelic series). The binding signal [13] was 11 upbm affinity estimate (log intensity, higher = more binding, comparable within an allelic series).
In the case of ACGATAGT, the binding signal [1] is reported as 10.4 upbm affinity estimate (log intensity, higher = more binding, comparable within an allelic series), the binding signal [2] is reported as 10 upbm affinity estimate (log intensity, higher = more binding, comparable within an allelic series) and the binding signal [3] is reported as 10.4 upbm affinity estimate (log intensity, higher = more binding, comparable within an allelic series). The binding signal [4] was 9.75 upbm affinity estimate (log intensity, higher = more binding, comparable within an allelic series), the binding signal [7] was 10 upbm affinity estimate (log intensity, higher = more binding, comparable within an allelic series) and the binding signal [8] was 10.5 upbm affinity estimate (log intensity, higher = more binding, comparable within an allelic series). The binding signal [9] was 10.6 upbm affinity estimate (log intensity, higher = more binding, comparable within an allelic series), the binding signal [10] was 10.4 upbm affinity estimate (log intensity, higher = more binding, comparable within an allelic series) and the binding signal [11] was 10.3 upbm affinity estimate (log intensity, higher = more binding, comparable within an allelic series). The binding signal [12] was 10.4 upbm affinity estimate (log intensity, higher = more binding, comparable within an allelic series) and the binding signal [13] was 10.3 upbm affinity estimate (log intensity, higher = more binding, comparable within an allelic series).
AGATCCTC was tested, and the binding signal [1] was 10.5 upbm affinity estimate (log intensity, higher = more binding, comparable within an allelic series), the binding signal [2] was 9.98 upbm affinity estimate (log intensity, higher = more binding, comparable within an allelic series) and the binding signal [3] was 10.3 upbm affinity estimate (log intensity, higher = more binding, comparable within an allelic series). The binding signal [4] was 9.64 upbm affinity estimate (log intensity, higher = more binding, comparable within an allelic series), the binding signal [6] was 10.5 upbm affinity estimate (log intensity, higher = more binding, comparable within an allelic series) and the binding signal [7] was 9.91 upbm affinity estimate (log intensity, higher = more binding, comparable within an allelic series). The binding signal [9] was 10.6 upbm affinity estimate (log intensity, higher = more binding, comparable within an allelic series), the binding signal [10] was 10.4 upbm affinity estimate (log intensity, higher = more binding, comparable within an allelic series) and the binding signal [11] was 10.2 upbm affinity estimate (log intensity, higher = more binding, comparable within an allelic series). The binding signal [12] was 10.4 upbm affinity estimate (log intensity, higher = more binding, comparable within an allelic series).
With ATACGATA the binding signal [1] was 11.1 upbm affinity estimate (log intensity, higher = more binding, comparable within an allelic series), the binding signal [2] was 10.4 upbm affinity estimate (log intensity, higher = more binding, comparable within an allelic series) and the binding signal [3] was 11 upbm affinity estimate (log intensity, higher = more binding, comparable within an allelic series). For the same sequence, the binding signal [4] was 9.94 upbm affinity estimate (log intensity, higher = more binding, comparable within an allelic series), the binding signal [5] was 10.6 upbm affinity estimate (log intensity, higher = more binding, comparable within an allelic series) and the binding signal [6] was 10.9 upbm affinity estimate (log intensity, higher = more binding, comparable within an allelic series). The binding signal [7] was 10.4 upbm affinity estimate (log intensity, higher = more binding, comparable within an allelic series), the binding signal [8] was 11.2 upbm affinity estimate (log intensity, higher = more binding, comparable within an allelic series) and the binding signal [9] was 11.2 upbm affinity estimate (log intensity, higher = more binding, comparable within an allelic series). The binding signal [10] was 11 upbm affinity estimate (log intensity, higher = more binding, comparable within an allelic series), the binding signal [11] was 10.9 upbm affinity estimate (log intensity, higher = more binding, comparable within an allelic series) and the binding signal [12] was 10.9 upbm affinity estimate (log intensity, higher = more binding, comparable within an allelic series). The binding signal [13] was 10.8 upbm affinity estimate (log intensity, higher = more binding, comparable within an allelic series).
